Source: PubChem (National Center for Advancing Translational Sciences (NCATS))
A selection: hits, their analogues and other compounds. The true share with any hit is near 10%.
BAZ2B block: blocks human BAZ2B | Q9UIF8 | 4.4% of 360,000 active | AlphaScreen BAZ2B-H3K14Ac peptide displacement | Potency, µM (titrated, usually from 114 µM), usual class: inhibitors; also: nearly all actives have a fitted effect of over 60% in size
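Complex of BAZ2B and biotin-H3K14Ac (50 nM apiece) forms over 30 min at RT, then faces library compounds up to 110 uM for another 30 min; AlphaScreen beads added, 20 min dark incubation, luminescence read.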
GLS inhibitor: glutaminase GLS (human) inhibition. GLS enzymatic activity, qHTS titration. Potency, µM (series often up to 45.5 µM), hits mostly inhibitors. O94925. 0.21% of 410,000 active
Target sequence (O94925 whole entry, looked up): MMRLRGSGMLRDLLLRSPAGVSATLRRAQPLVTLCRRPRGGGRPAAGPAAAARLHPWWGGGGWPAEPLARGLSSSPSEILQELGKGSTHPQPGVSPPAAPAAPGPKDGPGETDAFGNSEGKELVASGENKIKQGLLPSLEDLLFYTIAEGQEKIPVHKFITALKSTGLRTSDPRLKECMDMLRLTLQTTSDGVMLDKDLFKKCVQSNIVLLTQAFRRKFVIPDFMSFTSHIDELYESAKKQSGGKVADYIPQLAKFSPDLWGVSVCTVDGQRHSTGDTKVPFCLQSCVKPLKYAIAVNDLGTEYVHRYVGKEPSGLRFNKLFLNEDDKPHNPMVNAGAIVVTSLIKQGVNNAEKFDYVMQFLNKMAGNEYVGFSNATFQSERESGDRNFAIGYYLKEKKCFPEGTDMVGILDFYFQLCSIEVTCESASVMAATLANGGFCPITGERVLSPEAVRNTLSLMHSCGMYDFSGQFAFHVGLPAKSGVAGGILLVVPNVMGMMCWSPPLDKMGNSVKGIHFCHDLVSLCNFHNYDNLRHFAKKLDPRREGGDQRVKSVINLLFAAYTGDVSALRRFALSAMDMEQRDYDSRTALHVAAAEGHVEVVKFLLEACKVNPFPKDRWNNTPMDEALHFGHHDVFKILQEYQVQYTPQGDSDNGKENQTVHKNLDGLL
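Glutamate formation by hKGA was monitored fluorometrically using coupled glutamate oxidase, HRP and Amplex Red. Substrate was added as 1 mM L-glutamine solution; incubation was 30 min at RT after an initial read.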
G9a inh: inhibitors of human histone lysine methyltransferase G9a; Q96KQ7; G9a H3K9 monomethylation, AlphaScreen, 2 h; Potency, µM (doses to about 102 µM), actives largely listed as inhibitors; 8.8% of 350,000 active; AID 504332; also: nearly all actives have a fitted effect of over 75% in size
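Signal arises when biotinylated H3K9 peptide, once monomethylated, bridges streptavidin donor and antibody-captured acceptor beads. Enzyme at 20 nM was preincubated 15 min with test compounds; peptide 500 nM and SAM 20 uM then reacted for 2 h.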
JMJD2A Tudor inh: blocks the human JMJD2A Tudor domain | Potency, µM (doses to about 114 µM), actives largely listed as inhibitors | 4.4% of 390,000 active | AID 504339 | AlphaScreen JMJD2A-Tudor / H3K4me3 peptide binding; also: nearly all actives have a fitted effect of over 50% in size
HP1b binding inh: inhibitors of HP1-beta chromodomain binding to methylated histone tails. AlphaScreen HP1-beta / biotin-H3K9me3 peptide binding. Potency, µM (top dose mostly 114 µM), actives largely listed as inhibitors. 0.56% of 390,000 active. AID 540317; also: nearly all actives have a fitted effect of over 70% in size
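AlphaScreen: HP1-beta (50 nM) preformed 30 min with biotin-H3(1-18)K9me3 peptide (50 nM) in PBS pH 7.4, 0.01% Tween-20. Compound added for 30 min at RT, then streptavidin donor/nickel chelate acceptor beads (10 ug/mL) for 30 min.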
Hits are given with their value; - = inactive; ? = inconclusive; . = no result given; ! = repeats disagree; [ ] = dose if it differs, or a comment. Calls follow the shape of the dose curve; as a rule, active = well fitted curve in the direction sought with a large enough effect; inconclusive = small, poorly fitted or top-dose-only effect, or another doubt; inactive = no such curve, though single readings can be large; an effect the other way counts as inactive or inconclusive.

SMILES | BAZ2B block | GLS inhibitor | G9a inh | JMJD2A Tudor inh | HP1b binding inh
CCO/C=C1/C(=O)N(CC)c2ccccc21 | - | - | ? | -[11.4 µM] | -
C#CCOCCOCCOCCNc1nc(N2CCN(C(=O)[C@H](CCC(=O)O)n3cc(C(N)CO)nn3)CC2)nc(N2CCN(C(=O)[C@H](CCC(=O)O)n3cc(C(N)CC(C)C)nn3)CC2)n1 (stereo partly specified) | 20µM | . | ? | . | .
CN(C)S(=O)(=O)c1ccc(NC(=O)CN2CCc3ccccc32)cc1 | ? | - | -[12.7 µM] | - | -
COc1ccc(/C=C/c2ccc3ccccc3[n+]2C)cc1OC | - | - | 35.5µM | ? | -
CC(=O)Cc1nsc(NC(=O)c2ccc(-c3ccc(Cl)c(Cl)c3)o2)n1 | - | - | - | - | -
CCN(CC)C1=CC(=O)OC12CCCCC2 | - | - | 3.5µM | 32µM | -
COC(=O)COc1coc(CN2CCN(c3cccc(Cl)c3)CC2)cc1=O | - | - | ? | - | -
COc1ccc(C2(c3ccc(OC)cc3)NC(=O)N(CC(=O)Nc3ccccc3C)C2=O)cc1 | - | - | . | - | -
O=C(NCCN1CCOCC1)c1ccc(NS(=O)(=O)c2ccccc2)cc1 | - | - | - | - | -
CCN1CCN(Cc2ccc(NC(=O)Nc3ccc(SC)cc3)cc2)CC1 | ? | - | ? | ? | -
O=C(CCCc1ccccc1)Nc1ccnn1C1CCN(Cc2ccccn2)CC1 | ? | - | 79µM | - | -
Cn1cccc1/C=C1\SC(=S)N(NC(=O)c2cccc(Cl)c2)C1=O | 28µM | - | 22µM | 28µM | ?
CCCCCSc1nc2c(cnn2-c2ccccc2)c(=O)[nH]1 | - | - | - | - | -
COc1ccc(N2CCN(C(=O)NC3CCCCC3)CC2)cc1 | - | - | ? | - | -
Cc1cccc(N2CCN(Cc3nnc(-c4ccccc4C)o3)CC2C)c1 (stereo unspecified) | ? | - | ? | 79.4µM | -
C#CCOCCOCCOCCNc1nc(N2CCN(C(=O)Cn3cc(CC(C)O)nn3)CC2)nc(N2CCN(C(=O)[C@H](C)n3cc(CCCN=C(N)N)nn3)CC2)n1 (stereo partly specified) | 79µM | - | 7.1µM | 45µM | -
CCCCC(=O)NC(c1ccc(N(CC)CC)cc1)c1ccc2cccnc2c1O (stereo unspecified) | 45µM | - | - | ? | -
Nn1cnnc1N/N=C/c1ccc(F)cc1 | - | - | 44.7µM | - | -
O=C(COc1ccccc1)Nc1nc(-c2cccs2)cs1 | - | - | - | - | -
COCCNC(=S)N/N=C1\CC(C)CC(C)(C)C1 (stereo unspecified) | ? | - | 50µM | - | -
COC(=O)c1sc(NC(=O)C(C)C)c(C(=O)OC)c1C | ? | - | - | - | -
CNc1nc(C23CC4CC(CC(C4)C2)C3)cs1 | - | - | 32µM | - | -
CC(C)(C)CC(C)(C)N1CNC(=S)NC1 | - | - | 45µM | - | -
S=C(NCc1ccco1)N1CCN(c2cccc(Cl)c2)CC1 | - | - | ? | - | -
O=[N+]([O-])c1cc(S(=O)(=O)O)cc([N+](=O)[O-])c1NN(c1ccccc1)c1ccccc1 | - | - | 50.1µM | ? | -
SMILES | BAZ2B block | GLS inhibitor | G9a inh | JMJD2A Tudor inh | HP1b binding inh
COc1nccnc1NS(=O)(=O)c1ccc(NCc2cc(Br)ccc2O)cc1 | ? | - | 45µM | - | ?
COc1cc(CN2CCC(C(=O)N3CCN(c4ccccc4F)CC3)CC2)cc(OC)c1OC | 50µM | - | 25µM | 2.5µM | ?
CCC(=O)Oc1ccc2c(c1)OC1(OC(C)=O)OC(C)CC1=C2C (stereo unspecified) | - | - | - | -[11.4 µM] | -
S=c1[nH]nc(C2CCCCC2)n1/N=C/C(Cl)=C\c1ccccc1 | - | - | 25µM | ? | -
CC1CCc2[nH]nc(C(=O)O)c2C1 (stereo unspecified) | ? | - | 28µM | 32µM | -
O=C(Nc1ccccc1)C1CCN(C(=O)c2ccc([N+](=O)[O-])cc2)CC1 | - | - | ? | - | -
Cc1nc2c(sc3nc4c(cc32)COC(C)(C)C4)c(=O)o1 | - | - | ? | - | -
CC(C)(C)c1ccc(CCC2OCC(C[N+]3(C)CCOCC3)O2)cc1 (stereo unspecified) | - | - | 50µM | ? | -
FC(F)(F)c1cnc(C(c2ccccn2)c2ncn[nH]2)c(Cl)c1 (stereo unspecified) | 2.5µM | - | - | 16µM | -
CN(CCOc1ccccc1)CC(O)COCc1ccccc1F (stereo unspecified) | 71µM | - | 10µM | ? | ?
O=C(CN1CCCCCC1)Nc1ccc(F)c(F)c1 | 50µM | - | 32µM | 8.9µM | ?
CN(C)c1ccc(/C=C/c2nc3ccccc3c(=O)[nH]2)cc1 | - | - | - | - | -
CCCOc1ccc(N2C(=O)CC(NCC#N)C2=O)cc1 (stereo unspecified) | - | - | - | - | -
CCc1cc2c(SCc3nc4sc(C(C)=O)c(C)c4c(=O)[nH]3)ncnc2s1 | - | - | 20µM | ? | -
CC(O)CN(CCC(N)=O)CCC(N)=O (stereo unspecified) | 56.2µM | - | 35.5µM | ? | -
CC(=O)Nc1ccccc1-c1nc2ccc(C(=O)N3CCN(c4cccc(C)c4)C(C)C3)cc2[nH]c1=O (stereo unspecified) | - | - | ? | - | -
Cc1ccc(-c2ccc(CCC(=O)O)n2NC(=O)c2ccco2)cc1 | - | - | -[12.7 µM] | - | -
CC1=CC(C)(C)NC(=S)N1c1ccc(C)cc1C | - | - | - | - | -
CCN1CCc2c(OCc3ccc(C)cc3)cccc2C1=O | - | - | - | - | -
CN1CCN(/N=C/c2ccc(Cl)c(Cl)c2)CC1 | ? | - | ? | ? | -
C=CCOc1ccc(C2/C(=C(\O)c3ccc4c(c3)OCCO4)C(=O)C(=O)N2CCCN2CCOCC2)cc1 (stereo unspecified) | - | - | 50.1µM | - | -
CC(=NCCN1CCN(C(C)=C2C(=O)c3ccccc3C2=O)CC1)C1=C(O)CC(C)(C)CC1=O | - | - | ? | - | -
